Test results from PubChem BioAssay AID651785 (The Scripps Research Institute Molecular Screening Center, 2012).
Out of some 2,400 compounds screened, about 950 (40%) were called active. These entries were drawn from the full list. Values without a mark were called inactive. Cut-off read from the data, not from the text of the source: active = inhibition above about 49%; inactive = the rest.

molecular target: Trace amine-associated receptor 1 (Homo sapiens) (UniProt Q96RJ0); assay: TAAR1 receptor blockers, repeat testing – cell-based, fluorescence, confirmation (AID 651785); conditions: TAAR1-expressing cells, fluorescence antagonist read-out; at 3 µM; stronger effect = higher value;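 note: CHO-Ga16 host cells challenged with agonist PEA near its EC80; 0% = agonist at EC80 plus vehicle and 100% = vehicle with no agonist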
Sequence (Q96RJ0 whole entry, looked up, the tested form may be a part): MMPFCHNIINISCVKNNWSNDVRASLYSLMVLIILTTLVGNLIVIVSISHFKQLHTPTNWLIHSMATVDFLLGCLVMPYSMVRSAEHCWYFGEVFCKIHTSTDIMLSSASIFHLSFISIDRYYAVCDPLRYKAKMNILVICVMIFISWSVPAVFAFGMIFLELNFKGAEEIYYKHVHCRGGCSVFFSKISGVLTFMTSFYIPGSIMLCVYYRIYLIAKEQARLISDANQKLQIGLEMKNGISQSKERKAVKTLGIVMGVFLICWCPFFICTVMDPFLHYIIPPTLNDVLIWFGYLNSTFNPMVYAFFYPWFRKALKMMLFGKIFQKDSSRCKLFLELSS

Row | Structure (SMILES) | inhibition
1 | O=C(COC(=O)c1c2c(nc3ccccc13)CCCC2)c1ccc(Br)s1 | 41%
2 | CC(C)N(Cc1ccccc1)C(=O)COC(=O)c1ccccc1SCC(=O)N1CCCC1 | 52.8% (active)
3 | C=CCC[C@@H](Cc1ccc(F)cc1)C(=O)O[C@H](CNC(=O)[C@H](CC=C)CC(=O)N(CCO)Cc1ccccc1)c1ccccc1 | 57.8% (active)
4 | COc1ccc(OC)c2[nH]c(=O)c(CCNC(=O)C(=O)c3c[nH]c4ccccc34)cc12 | 49.5% (active)
5 | Oc1ccc(/C=N/Nc2nc(-c3ccccc3F)nc3ccccc23)c(O)c1 | 55.8% (active)
6 | O=C(N/N=C/c1ccc(Cl)c(Cl)c1)c1ccc2nc[nH]c2c1 | 52.9% (active)
7 | O=C(OCC(=O)N(CCc1ccccc1)Cc1ccccc1)c1ccccc1[N+](=O)[O-] | 47.4%
8 | COc1ccc(-c2nn(-c3ccccc3)cc2C(=O)Nc2nccs2)cc1OC | 46.5%
9 | COc1ccc(CCNC2=C(Cl)C(=O)N(Cc3ccccc3)C2=O)cc1OC | 50.8% (active)
10 | O=C(O)c1ccc(NC(=O)c2cn(-c3ccccc3)nc2-c2ccc(Cl)cc2)cc1 | 46.9%
11 | COc1ccc(-c2cc(C(=O)N(C)Cc3ccccc3)c3ccccc3n2)cc1 | 44.3%
12 | CN(c1ccccc1)S(=O)(=O)c1cc(C(=O)Nc2nc3ccccc3[nH]2)ccc1Cl | 50.8% (active)
13 | COc1cc2ccccc2cc1C(=O)Nc1ccc(NC(=O)c2cccs2)cc1 | 45.9%
14 | CSCCC(NC(=O)COc1ccccc1)C(=O)OCCOc1ccc(Br)cc1 (stereo unspecified) | 17.8%
15 | O=C(Nc1ccccc1-c1nnn(CC(=O)N2CCN(c3ccccc3)CC2)n1)c1cccs1 | 52.1% (active)
16 | COc1ccc(NC(=O)c2cc(-c3ccc(C)o3)nc3ccccc23)cc1 | 41.2%

Row | Structure (SMILES) | inhibition
17 | Cc1ccc2c(c1)N(CC(=O)NCCc1ccc(Cl)cc1)C(=O)c1cccnc1O2 | 50.5% (active)
18 | Cc1ccc(NC(=O)c2ccc(CSc3ncnc4nc[nH]c34)cc2)c(C)c1 | 25.9%
19 | O=C(NCCN1CCOCC1)c1ccc(/C=C2\Sc3ccccc3N(Cc3ccc(F)cc3)C2=O)cc1 | 52.2% (active)
20 | CCOc1ccc(N2CC(C(=O)N/N=C/c3sccc3C)CC2=O)cc1 (stereo unspecified) | 9.4%
21 | COc1ccc(C2=NOC(Cn3nc(C(=O)NCc4ccc5c(c4)OCO5)cc3-c3ccccc3)C2)cc1 (stereo unspecified) | 48.2%
22 | CSc1ncnc2c1ncn2CC(=O)C1CCC2C3CCC4=CC(=O)CCC4(C)C3CCC12C (stereo unspecified) | 61.9% (active)
23 | CNC(=O)c1ccsc1NC(=O)c1ccc(S(=O)(=O)N2CCc3ccccc32)cc1 | 43.2%
24 | Cn1c(C(=O)NCCc2ccsc2)cc2c(=O)n(C)c3ccccc3c21 | 38.8%
25 | O=S1(=O)c2c(cccc2N2CCCCC2)O[C@H](COCc2ccccc2)CN1C1CC1 | 32.1%
26 | Clc1ccc(Nc2ncnc3c2nnn3Cc2ccccc2)cc1 | 31%
27 | CCOc1ccc(NC(=O)N2CC=C(n3c(=O)[nH]c4ccccc43)CC2)cc1 | 39.5%
28 | COc1ccc(-c2cc(C(=O)Nc3ccccc3O)c3ccccc3n2)cc1 | 59% (active)
29 | COc1ccc(Cl)cc1NC(=O)CCS(=O)(=O)c1cc2c(cc1C)NC(=O)CO2 | 36%
30 | Nc1nonc1-n1nnc(C(=O)N/N=C/c2c[nH]c3ccccc23)c1-c1ccccc1 | 33.6%
31 | OC(c1ccccc1)(c1ccccc1)C1CCN(CCCOc2ccc(-c3ccsc3)cc2)CC1 | 43.2%
